IL-1B inflam inh = qHTS for Inhibitors of Inflammasome Signaling: IL-1-beta AlphaLISA Primary Screen. THP-1 LPS/ATP IL-1B secretion, AlphaLISA, 16 h; active compounds read low. activity change, % at 57.5 µM. hit rate 4.7% among 360,000. AID 743279, 2014; in the data active = activity change below about -50%; inconclusive = mostly about -30% to -49%
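THP-1 cells pretreated 1 hr with compounds (up to 57.5 uM final), then stimulated with LPS (250 ng/mL final) plus ATP (1.25 mM final); secreted IL-1B measured by AlphaLISA after 16 hr, decreased signal indicating inhibition.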
DT40 TDP1 CPT = qHTS for Inhibitors of human tyrosyl-DNA phosphodiesterase 1 (TDP1): qHTS in cells in presence of CPT. chicken DT40 Tdp1-/-;hTDP1 cells + 20 nM CPT, ATP luminescence, 48 h. Potency, µM (titrated, usually from 46.2 µM), actives largely listed as inhibitors. hit rate 12% among 420,000; note: nearly all actives have a fitted effect of over 55% in size
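Chicken DT40 Tdp1-/- cells complemented with human TDP1, 400 cells/well, exposed to compounds plus 20 nM camptothecin for at least 48 h at 37 C; viability read as ATP content by CellTiter-Glo luminescence.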
DT40 TDP1 no CPT = qHTS for Inhibitors of human tyrosyl-DNA phosphodiesterase 1 (TDP1): qHTS in cells in absence of CPT | hit rate 15% among 420,000 | AID 686978, 2013 | DT40 Tdp1-/- hTDP1 cells, no CPT, ATP luminescence, 48 h | Potency, µM (doses to about 46.2 µM), hits mostly inhibitors; note: nearly all actives have a fitted effect of over 55% in size
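Chicken DT40 Tdp1-/- cells complemented with human TDP1, screened without camptothecin (DMSO vehicle only), 400 cells/well. Compounds pin-transferred, cells incubated at 37 °C for at least 48 hr. Growth read as ATP-dependent luminescence (CellTiter-Glo, 30 min at RT).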
TDP1 inh = qHTS Assay for Inhibitors of Tyrosyl-DNA Phosphodiesterase (TDP1); Tyrosyl-DNA phosphodiesterase 1 (Homo sapiens), Q9NUW8; recombinant TDP1, AlphaScreen DNA substrate cleavage; hit rate 0.28% among 350,000; Potency, µM (series often up to 130 µM), actives largely listed as inhibitors; note: nearly all actives have a fitted effect of over 40% in size
Target sequence (Q9NUW8 whole entry, looked up): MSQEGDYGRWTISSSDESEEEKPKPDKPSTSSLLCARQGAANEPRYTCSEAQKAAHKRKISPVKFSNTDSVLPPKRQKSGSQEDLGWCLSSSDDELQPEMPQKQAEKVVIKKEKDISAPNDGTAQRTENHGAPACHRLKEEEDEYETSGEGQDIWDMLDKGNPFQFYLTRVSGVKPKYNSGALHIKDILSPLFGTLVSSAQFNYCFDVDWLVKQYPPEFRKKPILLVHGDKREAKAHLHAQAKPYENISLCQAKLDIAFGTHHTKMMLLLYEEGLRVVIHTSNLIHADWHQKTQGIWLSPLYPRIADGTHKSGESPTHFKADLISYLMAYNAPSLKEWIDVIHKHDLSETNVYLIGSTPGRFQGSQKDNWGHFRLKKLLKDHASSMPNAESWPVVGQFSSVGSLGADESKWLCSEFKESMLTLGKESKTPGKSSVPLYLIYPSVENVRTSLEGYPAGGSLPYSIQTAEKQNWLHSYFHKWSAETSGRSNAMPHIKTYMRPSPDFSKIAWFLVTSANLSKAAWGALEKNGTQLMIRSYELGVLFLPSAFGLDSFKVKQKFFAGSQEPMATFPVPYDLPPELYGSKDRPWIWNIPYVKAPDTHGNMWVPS
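E. coli-derived human Tdp1, 1 nM final. Cpd preinc 15 min RT; substrate 15 nM final, 5 min RT; AS bead mix 10 ug/ml final, 10 min RT. Signal loss = tyrosine-FITC cleavage. No-enzyme wells = max signal.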
Giardia killer = Small Molecules that selectively kill Giardia lamblia: qHTS. Giardia lamblia trophozoite viability. activity change, % at 7.66 µM, hits read low. hit rate 0.15% among 340,000; in the data active = activity change below about -80%; inconclusive = between about -30% and that limit;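 note: parasites exposed to compound for two days anaerobically before the ATP read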
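Each well holds 100 Giardia trophozoites and compound. After two days (48 hrs) at 37 deg C in anaerobic conditions, ATP is quantified by luminescence.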
ELG1 DNA repair = qHTS screen for small molecules that inhibit ELG1-dependent DNA repair in human embryonic kidney (HEK293T) cells expressing luciferase-tagged ELG1 | HEK293T ELG1-luciferase reporter, luminescence, 16 h; DNA damage induced by 5-fluorouridine | Potency, µM (highest dose often 46.1 µM), most hits filed as inhibitors | hit rate 2.3% among 330,000; note: nearly all actives have a fitted effect of over 55% in size
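HEK293T cells expressing luciferase-tagged ELG1 (2,000/well) received 5-Fluorouridine plus compound or DMSO for 16 hr at 37 °C. Luciferase was read by ONE-Glo luminescence after 30 min at room temperature.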
A number is an active result; – = inactive; ? = inconclusive; · = no result shown. Only some compounds are listed: those with a hit (about 19% of all), similar ones and a draw of the others. Unless noted, calls come from the whole dose curve; as a rule, active = well fitted curve in the direction sought with a large enough effect; inconclusive = small, poorly fitted or top-dose-only effect, or another doubt; inactive = no such curve, though single readings can be large; an effect the other way counts as inactive or inconclusive.

SMILES	IL-1B inflam inh	DT40 TDP1 CPT	DT40 TDP1 no CPT	TDP1 inh	Giardia killer	ELG1 DNA repair
COc1ccc(NC(=S)Nn2cnnc2)cc1OC	–	–	–	–	–	–
COc1ccc(-n2nnc(C(=O)Nc3ccccc3F)c2N)cc1	·	–	–	–	·	·
COc1ccc(C)cc1NC(=O)NCc1ccc2c(c1)CCN2C(=O)c1ccccc1	·	23.1µM	20.6µM	–	·	·
CC(C)[C@H](NC(=O)c1ccco1)C(=O)N(C)Cc1c(F)cccc1Cl	–	–	?	–	–	–
CCC1=C2CC[C@H]3C(=O)N(c4ccccc4)C(=O)[C@H]3[C@H]2[C@@]2(Cc3ccccc3)C(=NCCOC)OC(=O)N2C1=O	·	·	·	–	·	·
Cc1ccc(C)c(N2CCN(S(=O)(=O)c3ccc(C(=O)N(C)C)s3)CC2)c1	·	18µM	16µM	–	·	·
COc1ccc2c(c1OC)C(=O)O[C@@H]2[C@H]1c2c(cc3c(c2OC)OCO3)CCN1C	·	–	–	–	–	–
COc1cccc(C(=O)NNC2=C(C(=O)C(F)(F)F)CCC2)c1	–	2.1µM	1.5µM	–	–	?
CCOc1ccc(C2C(C(=O)Nc3ccccc3)=C(C)Nc3nc(-c4ccccc4Cl)nn32)cc1OC (stereo unspecified)	·	?	18µM	·	·	·
N#Cc1c(Cl)cccc1Oc1ccc(S(=O)(=O)Nc2ccccc2)cc1	·	–	?	–	–	–
CCCc1nn2c(=O)cc(COC(=O)c3cccc(NC(=O)COc4ccccc4C)c3)nc2s1	·	?	18.4µM	–	·	·
COc1ccc2[nH]c(C)c(CCNc3ccc(C(F)(F)F)cc3[N+](=O)[O-])c2c1	?	?	29.1µM	–	–	?
CCOC(=O)C1=C(N)c2ccccc2CC1C1CCCC1 (stereo unspecified)	–	26µM	?	–	–	–
Cc1ccsc1CN(C)CC(=O)NCC(=O)Nc1ccc(F)cc1	–	–	–	–	–	–
CC1=CC(C)(C)NC(=S)N1C(C)c1ccccc1 (stereo unspecified)	–	?	?	·	–	–
Cc1nc(SCC(=O)NCC2CCCO2)c2c3c(sc2n1)CCCC3 (stereo unspecified)	–	?	?	–	?	–
CCOC(=O)CNC(=S)N(Cc1ccco1)Cc1ccccc1Cl	–	?	–	·	–	–
CCOc1ccc(-c2cc(C(=O)O)c3ccccc3n2)cc1	–	?	?	–	-83	?
Cc1cc(C)n(-c2nc(SCCN(C)C)c3c4c(sc3n2)COC(C)(C)C4)n1	-60.0	22.4µM	17.8µM	–	–	18.4µM
COc1ccc(CCNC(=O)c2ccc3c(c2)N(Cc2ccc(F)cc2)CCS3)cc1OC	–	?	15µM	–	–	26µM
Cc1cc(C)cc(NC(=O)COC(=O)c2n[nH]c3ccccc23)c1	–	–	–	–	–	?
COc1ccccc1C(=O)C1CCCN(Cc2ccc(Oc3ncccn3)cc2)C1 (stereo unspecified)	–	–	?	–	–	–
Cc1cccc(OCc2nnc(SCC(=O)Nc3ccc(C)cc3C)o2)c1	·	–	?	·	·	·
COC(=O)[C@@H](NC(=O)N(C1CCCCC1)C1CCCCC1)C(C)C	–	11µM	13µM	–	–	–
COc1ccc(NC(=O)Cn2nnc(C(=O)NCc3ccccc3)c2N)c(OC)c1	–	?	13µM	–	–	–
SMILES	IL-1B inflam inh	DT40 TDP1 CPT	DT40 TDP1 no CPT	TDP1 inh	Giardia killer	ELG1 DNA repair
C=CCNCCCOc1ccc(C(C)(C)c2ccccc2)cc1	-89	?	?	–	–	–
COc1ccc(-c2cc3ccc(OCC(N)=O)cc3oc2=O)cc1OC	–	–	?	–	–	?
CCS/C(N)=N/N=C/c1cc(C)ccc1O	-55.1	0.581µM	0.82µM	–	–	?
COC(=O)C1(C(=O)OC)CC2=CC(CC2=O)Cc2ccccc2[C@@H]1C[N+](=O)[O-] (stereo partly specified)	·	·	·	–	·	·
Cc1c(C(=O)N2CCOCC2)sc(NC(=O)Cc2ccccc2)c1C#N	–	–	–	–	–	–
CCOc1cc(/C=N/NC(=O)Cn2nc([N+](=O)[O-])cc2C)cc(Br)c1OCc1ccccc1C	–	23µM	?	–	–	?
CCCc1nn2c(=O)cc(COC(=O)c3ccc(NC(=O)CCc4ccccc4)cc3)nc2s1	·	–	–	–	·	·
O=C1c2ccccc2S(=O)(=O)c2cc(N3CCN(C(=O)c4ccccc4)CC3)ccc21	-67.2	14.6µM	20.6µM	·	–	·
COC(=O)C1OC2(OC1C(=O)OC)c1ccccc1-c1ccccc12 (stereo unspecified)	–	–	–	–	–	–
COc1cc2c(cc1OC)C(C(=O)Nc1ccccc1N1CCN(C)CC1)C1c3ccccc3CCN1C2=O (stereo unspecified)	?	?	–	–	–	–
Cc1ccc(C(C)C)c(OCC(=O)N/N=C2\CC(=O)CC(C)(C)C2)c1	–	–	–	–	–	–
CCn1c(CNC(=O)c2ccc(Cl)cc2)nnc1SCC(=O)N1CCOCC1	–	–	–	–	–	–
CC1=C(C(=O)Nc2ccccc2C)C(c2cccs2)n2nc(SCc3cc(C)ccc3C)nc2N1 (stereo unspecified)	·	?	5.8µM	–	·	·
CCCCC[C@@H](C)N1C[C@H](COCc2ccccc2)Oc2cc(N3CC[C@H](N(C)C)C3)ccc2S1(=O)=O	-82	?	18µM	·	·	·
Cc1ccc2c(CC(=O)NCc3ccco3)coc2c1C	–	13µM	12µM	–	–	?
COc1ccc(CCNC(=O)NCCc2c[nH]c3ccccc23)cc1OC	–	–	–	·	–	–
O=C(Cc1csc(Nc2nc(=S)[nH]c3ccccc23)n1)N1CCN(c2cccc(C(F)(F)F)c2)CC1	–	?	16µM	–	–	?
O=C(Cn1ncc2c3ccccc3n(Cc3ccccc3F)c2c1=O)NCCCN1CCCC1=O	-53	?	–	–	–	–
Cc1ccc2[nH]c(=O)c(CN(CCc3ccccc3)Cc3nnnn3CC3CCCO3)cc2c1 (stereo unspecified)	–	?	?	–	–	–
CCNc1nc(NC(C)(C)C)nc(Oc2ccc(=O)n(-c3ccccc3)n2)n1	–	16.4µM	20.6µM	–	?	?
CCCCCCCCC/C(=N\O)c1ccccn1	–	23.1µM	23.1µM	–	–	?
CC(NC(=O)CN(C)Cc1cccc(F)c1)c1ccccc1 (stereo unspecified)	–	–	–	·	–	–
Cc1cc(C)c(C)c(S(=O)(=O)NCc2ccc(C(=O)N3CCN(C)CC3)cc2)c1C	–	–	–	–	–	?

From PubChem BioAssay
